# Inconclusive results are not listed. Entries that show only a call come without a potency. Values without a mark were called inactive. Calls of active or inactive are those of the source. Calls come from the whole dose curve; as a rule, active = well fitted curve in the direction sought with a large enough effect; inconclusive = small, poorly fitted or top-dose-only effect, or another doubt; inactive = no such curve, though single readings can be large; an effect the other way counts as inactive or inconclusive.
# Experiments:
# [1] = Quantitative highthroughput screen to assess conditional lethalithy of NOMO1 cells grown in RPMI1640 with untreated serum (RPMI+s) (AID 1963876); note: nearly all actives have a fitted effect of over 35% in size; note: potency is the fitted concentration of half-maximal effect
# In short: (§1)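 Each medium arm—HPLM with 10% dialyzed FBS, or RPMI1640 with 5 mM glucose and 10% untreated or dialyzed FBS—was screened against an 11-point, 3-fold compound titration for 48 h at 37 °C, with CellTiter-Glo luminescence as endpoint.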
# [2] = Quantitative highthroughput screen to assess conditional lethalithy of NOMO1 cells grown in Human Plasma-Like Medium with dialyzed fetal bovine serum (HPLM+ds) (AID 1963878); note: nearly all actives have a fitted effect of over 35% in size; note: potency is the fitted concentration of half-maximal effect
# In short: as §1
# [3] = Quantitative highthroughput screen to assess conditional lethalithy of P12 Ichikawa cells grown in Human Plasma-Like Medium with dialyzed fetal bovine serum (HPLM+ds) (AID 1963879); settings: Potency: viability; note: nearly all actives have a fitted effect of over 35% in size; note: potency is the fitted concentration of half-maximal effect; for viability: series mostly up to about 46 µM
# In short: as §1
# [4] = Quantitative highthroughput screen to assess conditional lethalithy of P12 Ichikawa cells grown in RPMI1640 with dialyzed fetal bovine serum (RPMI+ds) (AID 1963880); settings: Potency: P12-Ichikawa viability; note: nearly all actives have a fitted effect of over 35% in size; note: potency is the fitted concentration of half-maximal effect
# In short: as §1
# [5] = Quantitative highthroughput screen to assess conditional lethalithy of P12 Ichikawa cells grown in RPMI1640 with untreated serum (RPMI+s) (AID 1963881); settings: Potency: viability; note: nearly all actives have a fitted effect of over 35% in size; note: potency is the fitted concentration of half-maximal effect; for viability: series mostly up to about 46 µM
# In short: as §1
# [6] = Quantitative highthroughput screen to assess conditional lethalithy of SEM cells grown in Human Plasma-Like Medium with dialyzed fetal bovine serum (HPLM+ds) (AID 1963882); note: nearly all actives have a fitted effect of over 35% in size; note: potency is the fitted concentration of half-maximal effect; for viability: series mostly up to about 46 µM
# In short: as §1
# [7] = Quantitative highthroughput screen to assess conditional lethalithy of SEM cells grown in RPMI1640 with dialyzed fetal bovine serum (RPMI+ds) (AID 1963884); note: nearly all actives have a fitted effect of over 35% in size; note: potency is the fitted concentration of half-maximal effect; for viability: series mostly up to about 46 µM
# In short: as §1
# [8] = Cellular viability qHTS for adrenocortical cancer (ACC) cell line NCI-H295R (AID 1963990); note: nearly all actives have a fitted effect of over 60% in size; note: potency is the fitted concentration of half-maximal effect
# In short: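 IC50 and maximal efficacy derive from four-parameter logistic modelling of titration curves, with reads scaled between DMSO-only wells (0%) and doxorubicin hydrochloride (100% inhibition). Compounds spanned up to 46 uM over 48 h.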
# [9] = Quantitative highthroughput screen to assess conditional lethalithy of NOMO1 cells grown in RPMI1640 with dialyzed fetal bovine serum (RPMI+ds) (AID 1963877); note: series mostly up to about 46 µM; nearly all actives have a fitted effect of over 30% in size
# In short: as §1
# [10] = Quantitative highthroughput screen to assess conditional lethalithy of SEM cells grown in RPMI1640 with unreated serum (RPMI+s) (AID 1963883); note: nearly all actives have a fitted effect of over 35% in size; note: potency is the fitted concentration of half-maximal effect
# In short: as §1
# [11] = Cellular viability qHTS for adrenocortical cancer (ACC) cell line SW-13 (AID 1963989); settings: SW-13 ACC cells viability, CellTiter-Glo, 48 h; activity (max response): stronger effect = lower value; note: nearly all actives have a fitted effect of over 65% in size; note: potency is the fitted concentration of half-maximal effect;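 for activity (max response): cells grown in serum-free medium with ITS supplement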
# In short: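 Luminescent ATP read-out (CellTiter-Glo, 20 min at room temperature) measured metabolically competent SW-13 cells after 48 h compound treatment. Final concentrations spanned up to 46 uM; bortezomib served as positive control.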
structure (smiles),measurement,setting,value
OC1CCC(Nc2ncc3nc(Nc4c(F)cc(F)cc4F)n([C@@H]4CCOC4)c3n2)CC1 (some centres not stated),Potency,[1],inactive
same,Potency,[2],inactive
same,Potency,[3],inactive
same,Potency,[4],inactive
same,Potency,[5],inactive
same,Potency,[6],inactive
same,Potency,[7],inactive
same,Potency,[8],inactive
CC(=O)OCC(=O)[C@@]12N=C(C)O[C@H]1C[C@H]1[C@@H]3CCC4=CC(=O)C=C[C@]4(C)[C@@H]3[C@@H](O)C[C@@]12C,Potency,[1],inactive
same,Potency,[9],inactive
same,Potency,[10],23.5 µM (active)
same,Potency,[7],20.9 µM (active)
CC(=O)O[C@@]12CO[C@H]1C[C@H](O)[C@@]1(C)C(=O)[C@H](O)C3=C(C)[C@@H](OC(=O)C(O)[C@@H](NC(=O)OC(C)(C)C)c4ccccc4)C[C@@](O)([C@@H](OC(=O)c4ccccc4)[C@@H]21)C3(C)C (some centres not stated),Potency,[1],inactive
same,Potency,[9],inactive
same,Potency,[6],inactive
same,Potency,[10],inactive
same,Potency,[7],inactive
CC(=NNC(=S)N1CCC1)c1ccccn1,Potency,[1],0.0083 µM (active)
same,Potency,[2],0.0047 µM (active)
same,Potency,[3],0.0053 µM (active)
same,Potency,[4],0.0066 µM (active)
same,Potency,[5],0.0059 µM (active)
same,Potency,[6],0.0026 µM (active)
same,Potency,[10],0.0033 µM (active)
same,Potency,[7],0.0021 µM (active)
Nc1ccn(C[C@@H](CO)OCP(=O)(O)O)c(=O)n1,Potency,[1],inactive
same,Potency,[2],inactive
same,Potency,[3],inactive
same,Potency,[4],inactive
same,Potency,[5],inactive
same,Potency,[6],inactive
same,Potency,[7],inactive
same,activity (max response),[11],-11.5%
same,"activity change, negative = viability loss",[8],1.71% [at 9.17 µM]
CCc1cc(C(C)=NOCc2ccc(C3CCCCC3)c(C(F)(F)F)c2)ccc1CN1CC(C(=O)O)C1,Potency,[1],8.33 µM (active)
same,Potency,[3],8.33 µM (active)
same,Potency,[4],7.43 µM (active)
same,Potency,[5],9.35 µM (active)
same,Potency,[6],7.43 µM (active)
same,Potency,[10],13.2 µM (active)
O=C(O)c1c(Cl)c(Cl)c(Cl)c(Cl)c1-c1c2cc(I)c(=O)c(I)c-2oc2c(I)c(O)c(I)cc12,Potency,[1],16.6 µM (active)
same,Potency,[2],inactive
same,Potency,[3],8.33 µM (active)
same,Potency,[11],12.6 µM (active)
same,Potency,[8],14.1 µM (active)
COc1cccc(-c2ccc(NC(=O)C3=C(C(=O)O)CCC3)c(F)c2)c1,Potency,[1],inactive
same,Potency,[2],inactive
same,Potency,[6],inactive
CC(=O)N[C@H]1[C@@H]([C@H](O)[C@H](O)CO)OC(C(=O)O)=C[C@@H]1N=C(N)N,Potency,[1],inactive
same,Potency,[3],inactive
same,Potency,[4],inactive
same,Potency,[6],inactive
Clc1ccc(COC(Cn2ccnc2)c2ccc(Cl)cc2Cl)cc1 (configuration not stated),Potency,[1],inactive
same,Potency,[2],inactive
same,Potency,[3],inactive
same,Potency,[4],5.9 µM (active)
same,Potency,[6],inactive
same,Potency,[7],inactive
COc1ccc(-c2ccc3c(N4CCOC[C@H]4C)nc(N4CCOC[C@H]4C)nc3n2)cc1CO,Potency,[1],18.7 µM (active)
same,Potency,[3],18.7 µM (active)
CCOC(=O)[C@H]1O[C@H]1C(=O)N[C@@H](CC(C)C)C(=O)NCCC(C)C,Potency,[1],23.5 µM (active)
same,Potency,[3],inactive
same,Potency,[4],inactive
same,Potency,[5],inactive
same,Potency,[6],inactive
same,Potency,[10],inactive
same,Potency,[7],inactive
O=C(O)c1ccc(-c2cc3cccnc3c(-c3ccc4nonc4c3)n2)cc1,Potency,[1],inactive
same,Potency,[3],inactive
same,Potency,[5],inactive
CNC(=O)c1ccccc1Sc1ccc2c(C=Cc3ccccn3)n[nH]c2c1,Potency,[1],2.35 µM (active)
same,Potency,[2],4.18 µM (active)
same,Potency,[3],7.43 µM (active)
same,Potency,[10],5.26 µM (active)
same,Potency,[7],4.69 µM (active)
CC(C)CN(C[C@@H](O)[C@H](Cc1ccccc1)NC(=O)O[C@H]1CO[C@H]2OCC[C@H]21)S(=O)(=O)c1ccc(N)cc1,Potency,[1],inactive
same,Potency,[2],inactive
same,Potency,[6],3.72 µM (active)
COC[C@@H](c1ccc(C(F)(F)F)cc1)N1CCN(C2(C)CCN(C(=O)c3c(C)ncnc3C)CC2)C[C@H]1C,Potency,[1],2.35 µM (active)
same,Potency,[3],inactive
same,Potency,[4],inactive
same,Potency,[5],inactive
same,activity (max response),[11],-14.2%
COC(=O)[C@@H]1[C@H]2C[C@@H]3c4[nH]c5ccccc5c4CCN3C[C@@H]2CC[C@@H]1O,Potency,[1],0.526 µM (active)
same,Potency,[3],2.96 µM (active)
same,Potency,[4],5.26 µM (active)
same,Potency,[5],3.32 µM (active)
same,Potency,[6],inactive
same,Potency,[10],inactive
same,Potency,[7],inactive
C[N+]1(C)[C@@H]2CC(OC(=O)[C@H](CO)c3ccccc3)C[C@H]1[C@H]1O[C@@H]12 (some centres not stated),Potency,[1],inactive
same,Potency,[3],inactive
same,Potency,[4],inactive
same,Potency,[5],inactive
same,Potency,[6],inactive
same,Potency,[10],inactive
same,Potency,[7],inactive
COc1ccc2c3n(c(=NC(=O)c4cccnc4)nc2c1OC)CCN3,Potency,[1],inactive
same,Potency,[2],7.43 µM (active)
same,Potency,[6],20.9 µM (active)
same,Potency,[7],9.35 µM (active)
same,activity (max response),[11],2.77%
same,"activity change, negative = viability loss",[8],-25.5% [at 3.81 µM]
CC(C)(C)[C@H](NC(=O)c1ccc(N)c(Cl)c1)C(=O)N1CCC[C@@H]1C(=O)N[C@H](C#N)CC(=O)O,Potency,[1],0.105 µM (active)
same,Potency,[3],0.372 µM (active)
same,Potency,[4],1.05 µM (active)
same,Potency,[5],0.418 µM (active)
same,viability,[6],112% [at 3.51 µM]
same,viability,[10],92.8% [at 3.51 µM]
same,viability,[7],105% [at 3.51 µM]
CC(C)(C)c1[nH]cnc1C=c1[nH]c(=O)c(=Cc2ccccc2)[nH]c1=O,Potency,[1],0.0068 µM (active)
same,Potency,[3],0.0061 µM (active)
same,Potency,[4],0.0108 µM (active)
same,Potency,[5],0.0086 µM (active)
same,Potency,[6],0.0048 µM (active)
same,Potency,[10],0.0061 µM (active)
same,Potency,[7],0.0061 µM (active)

# — PubChem BioAssay (NCATS)
